Measurements taken from PubChem BioAssay (Tox21).
Inconclusive results are not listed. A number with no mark means an inactive call. The source made the active and inactive calls. The call rests on the fitted dose curve; in most records, active means well fitted cell-killing curve with a large enough effect in the repeat runs (not every such curve was filed as active); inconclusive means weak or mixed curves, or effect the other way; inactive means no such curve, though single readings can be large or run the other way.

Test: qHTS assay to identify small molecule antagonists of the estrogen related receptor signaling pathway with the pleiotropic PPARgamma coactivator (PGC) from Tox21 10K library - cell viability counter screen (AID 1224840); further: nearly all actives have a fitted effect of over 40% in size
Details: PGC/ERR reporter cells viability, CellTiter-Fluor, 17.5 h; series mostly up to 92.4 µM
From the text: National Center for Advancing Translational Sciences [NCATS]
NIH Chemical Genomics Center [NCGC]
U.S. Environmental Protection Agency [EPA]
National Institutes of Environmental Health Sciences [NIEHS]
National Toxicology Program [NTP]
U.S. Food and Drug Administration [FDA]
Estrogen related receptors (ERRs), the first orphan nuclear receptors discovered, play an important role in the control of cellular energy metabolism. ERRs are required for high-energy production in response to the environmental challenges. The pleiotropic PPARgamma coactivator (PGC) is a major partner of ERR and a key regulator in energy homeostasis. Together they have been implicated in the etiology of metabolic disorders such as Type 2 diabetes and metabolic syndrome. ERR-alpha was also identified as an adverse marker for breast cancer progression; ERR-alpha-positive tumors have a poor prognosis. To screen and to identify environmental compounds that perturb the ERR and PGC/ERR signaling pathways could provide valuable information for potential therapeutic or preventive measures in the treatment of metabolic disease. To differentiate true PGC/ERR antagonists or agonist from cytotoxic substances, the assay is multiplexed with cell viability assay.
Tox21 Assay Protocol Summary:
The PGC/ERR cells were dispensed at 2,000 cells/5 ul/well in 1536-well white plates using a Multidrop dispenser. After the assay plates were incubated at a 37 C/5% CO2 incubator for 6 hours, 23 nL of compounds dissolved in DMSO, positive and negative controls or DMSO only was transferred to the assay plate by a pin tool. The plates were incubated at 37 C for 17.5 hours. 1 ul/well of CellTiter-Fluor reagent was added into the assay plates using a Flying Reagent Dispenser. After 30-minute incubation at 37 C/5% CO2, the fluorescence intensity in the plates was measured using a ViewLux plate reader.
On the % scale 0 is the no-effect control and ±100 the full control effect.

Which outcome does the source give for `CCOCCOC(=O)/C=C/c1ccc(OC)cc1` here?
Its outcome is “inactive”.

With `Cc1c(I)c(=O)n(-c2ccccc2)n1C` as the compound, how does the outcome read?
Its outcome is “inactive”.

Which outcome does the source give for `COCCc1ccc(OCC2CO2)cc1` (stereo not given) here?
Its outcome is “inactive”.

Which outcome does the source give for `CCOC(=O)/C=C/c1ccccc1` here?
The outcome was “inactive”.

With `C=C(C)C(=O)OCC(C)(C)COC(=O)C(=C)C` as the compound, how does the outcome read?
The outcome was “inactive”.

For `C[Si](C)=O`, which viability change, negative = cytotoxic is on record?
Its viability change, negative = cytotoxic is 10.2% [at 8.39 µM].

For `CCCCCCCCC1CCC(=O)O1` (stereo not given), which outcome is on record?
The outcome was “inactive”.

With `CCOC(=O)CC(=O)c1ccccc1` as the compound, how does the outcome read?
Its outcome is “inactive”.

For `FC(F)(F)c1ccccc1-n1ccnc1`, which outcome is on record?
The outcome was “inactive”.

With `NC(CO)C(=O)NNCc1ccc(O)c(O)c1O` (stereo not given) as the compound, how does the outcome read?
The outcome was “inactive”.

Which outcome does the source give for `O=C(OCC(O)CO)c1ccccc1Nc1ccnc2c(C(F)(F)F)cccc12` (stereo not given) here?
The outcome was “inactive”.

With `CC(COC(C)(C)C)OCCCO` (stereo not given) as the compound, how does the outcome read?
Its outcome is “inactive”.

With `Cc1cc(Cl)c(C)cc1Cl` as the compound, how does the outcome read?
Its outcome is “inactive”.

Which outcome does the source give for `OCCN(CCO)c1cccc(Cl)c1` here?
Its outcome is “inactive”.

For `COc1ccc2c(c1)C(=O)N(CCc1ccc(S(=O)(=O)NC(=O)NC3CCCCC3)cc1)C(=O)C2(C)C`, which outcome is on record?
The outcome was “inactive”.

With `COCCOC(=O)C1=C(C)NC(C)=C(C(=O)OC(C)C)C1c1cccc([N+](=O)[O-])c1` (stereo not given) as the compound, how does the outcome read?
The outcome was “inactive”.

For `CCOC(=O)c1ccc(OC(=O)CCCCCN=C(N)N)cc1`, which outcome is on record?
The outcome was “inactive”.

With `O=C(NCC(O)CO)c1c(I)c(C(=O)NCC(O)CO)c(I)c(N(CCO)C(=O)CO)c1I` (stereo not given) as the compound, how does the outcome read?
Its outcome is “inactive”.

For `O=C(CCNNC(=O)c1ccncc1)NCc1ccccc1`, which outcome is on record?
Its outcome is “inactive”.

With `COc1ccc2nc(SCc3ncc(C)c(OC)c3C)[nH]c2c1` as the compound, how does the outcome read?
The outcome was “inactive”.

For `CCN(C)C(=O)Oc1cccc([C@H](C)N(C)C)c1`, which outcome is on record?
The outcome was “inactive”.

Which outcome does the source give for `CC1(CO)CN(c2ccccc2)NC1=O` (stereo not given) here?
Its outcome is “inactive”.

With `O=C(O)c1cc(Cl)cc([N+](=O)[O-])c1Cl` as the compound, how does the outcome read?
The outcome was “inactive”.

Which outcome does the source give for `CC(C)C(=O)OCCc1ccccc1` here?
Its outcome is “inactive”.

With `N[C@@H](CCC(=O)N[C@@H](CS)C(=O)NCC(=O)O)C(=O)O` as the compound, how does the viability change, negative = cytotoxic read?
The viability change, negative = cytotoxic was 15.7% [at 19 µM].

Which outcome does the source give for `O=C(NCCc1c[nH]c2ccccc12)c1cccnc1` here?
Its outcome is “inactive”.

Which outcome does the source give for `C=C(C)C1CCC(C)(O)CC1` (stereo not given) here?
Its outcome is “inactive”.

For `COc1ccc(Br)c(C)c1`, which outcome is on record?
Its outcome is “inactive”.

Which outcome does the source give for `O=C(O)c1cc(Br)c(O)c(Br)c1` here?
Its outcome is “inactive”.

With `OCCC(F)(F)C(F)(F)C(F)(F)C(F)(F)C(F)(F)C(F)(F)C(F)(F)C(F)(F)F` as the compound, how does the outcome read?
Its outcome is “inactive”.

With `COCCOCCOCCOCCOCCO` as the compound, how does the outcome read?
Its outcome is “inactive”.

Which outcome does the source give for `CC(=O)c1ccc2c(c1)Cc1ccccc1-2` here?
The outcome was “inactive”.

With `O=S(O)(O)=S` as the compound, how does the viability change, negative = cytotoxic read?
The viability change, negative = cytotoxic was 0.0211% [at 8.39 µM].

For `CC(C)NCC(O)COc1ccc(COCCOC(C)C)cc1` (stereo not given), which outcome is on record?
The outcome was “inactive”.

For `Oc1cn2c(n1)Nc1ccc(Cl)c(Cl)c1C2`, which viability change, negative = cytotoxic is on record?
The viability change, negative = cytotoxic was 5.01% [at 19 µM].

For `Cc1cc2cc3c(C)cc(=O)oc3c(C)c2o1`, which outcome is on record?
Its outcome is “inactive”.

For `Nc1ccc2cc(S(=O)(=O)O)cc(O)c2c1`, which outcome is on record?
Its outcome is “inactive”.

Which outcome does the source give for `CC(C)CCCCOC(=O)c1ccccc1C(=O)OCCCCC(C)C` here?
The outcome was “inactive”.

For `CCC(C=O)CC`, which outcome is on record?
Its outcome is “inactive”.

For `CC(=O)OC(C)OC(=O)C(C)c1ccc(-c2ccccc2)c(F)c1` (stereo not given), which outcome is on record?
Its outcome is “inactive”.
